# Records with an inconclusive call do not appear. Where a call stands in place of a potency, no number is given. A number with no mark means an inactive call. The source made the active and inactive calls. The call rests on the fitted dose curve; in most records, active means well fitted cell-killing curve with a large enough effect; inconclusive means small, poorly fitted or top-dose-only effect, or effect the other way; inactive means flat fitted curve, though single readings scatter.
# Test system: Tov112D
# Assay: Primary qHTS to identify gynecologic anti-cancer compounds using libraries of approved drugs and bioactive compounds (AID 1345084); further: nearly all actives have a fitted effect of over 55% in size
# Conditions: Gynecologic cancer cell panel viability, ATPlite luminescence, 48 h; series mostly up to 57.5 µM
# Procedure, shortened: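 Cells, 1,000 per well, were allowed to settle for 16 h at 37 C before compound addition. Five concentrations were tested for 48 h, and viability was read by ATPlite luminescence after 15 min at room temperature.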
# Potency means the concentration at half of the fitted maximal effect.
SMILES,Potency,"activity change, negative = cytotoxicity"
COc1cc2c(cc1OC)CN(C(=O)/C=C/c1c(-c3ccccc3)n(C)c3ncccc13)CC2,inactive,–
O=C(NCCCNC(=O)c1ccc[nH]c1=O)c1cc(-c2ccccc2)on1,inactive,–
Nc1nc(Cl)nc2c1ncn2C1OC(CO)C(O)C1F (centres undefined),0.398 µM (active),–
CC1CC(=O)C2=C(C1)C1OC1C1(O)C2C(=O)c2cccc(O)c2C1O (centres undefined),0.0891 µM (active),–
Cn1cc(-c2cnn3c(N)c(Br)c(C4CCCNC4)nc23)cn1 (centres undefined),inactive,–
CC(=O)c1c(C)cc2cccc(O)c2c1O[C@@H]1O[C@H](CO)[C@@H](O)[C@H](O)[C@H]1O,inactive,–
C=C1C(=O)O[C@@H]2C[C@H](C)[C@@H]3CC(=O)[C@H](O)[C@@]3(C)C[C@H]12,inactive,–
CO[C@H]1[C@@H](O)[C@H](O[C@H]2CC[C@@]3(C)C(CCC4C3CC[C@]35COC6(COC(=O)C6)C3CCC45O)C2)O[C@@H](C)[C@@H]1OC1OC(CO)C(OC2OC(CO)C(O)C(O)C2O)C(O)C1O (some centres undefined),2.82 µM (active),–
C=C1C(=O)OC2CC(C)C(CCC(C)=O)=CCC12 (centres undefined),inactive,–
CN(C)c1cccc(Oc2cnc(Nc3cccc(O)c3)nc2)c1,inactive,–
Cc1[nH]c(/C=C2\C(=O)Nc3cc(-c4ccccc4)ccc32)c(C)c1CCC(=O)O,inactive,–
O=C(Nc1ccc2[nH]nc(-c3ccncc3)c2c1)[C@@H]1CCN(CC(=O)N2CCN(c3ccc(-c4ncccn4)cc3)CC2)C1,inactive,–
C#Cc1cccc(Nc2nc3cc(C(=O)O)ccc3c3cncnc23)c1,inactive,–
C=C1C(=O)O[C@@H]2/C=C(\C)CC/C=C(\C)CC[C@@H]12,inactive,–
CN1CCN(S(=O)(=O)c2ccc(-c3cnc(N)c(C(=O)Nc4cccnc4)n3)cc2)CC1,inactive,–
C[C@H]1CO[C@@H]2Cn3cc(C(=O)NCc4ccc(F)cc4F)c(=O)c(O)c3C(=O)N12,inactive,–
Cc1cc(C(C)Nc2ccccc2C(=O)O)c2nc(N3CCOCC3)cc(=O)n2c1 (centres undefined),inactive,–
CCn1c(=O)c(-c2ccc(-c3cncs3)cc2Cl)cc2cnc(Nc3ccc(N4CCN(C)CC4)cc3)nc21,inactive,–
COc1cc(N2CCC(O)CC2)ccc1Nc1nc(Nc2ccccc2S(=O)(=O)C(C)C)c2[nH]cnc2n1,inactive,–
COc1cc2c(cc1OC(C)C)[C@H](c1ccc(Cl)cc1)N(c1ccc(N(C)CC3CCC(N4CCN(C)C(=O)C4)CC3)cc1)C(=O)C2 (some centres undefined),inactive,–

SMILES,Potency,"activity change, negative = cytotoxicity"
COC1CC(=O)C23C(=O)NC(Cc4c[nH]c5ccccc45)C2C(C)C2(C)OC2C3/C=C/CC(C)CC1O (centres undefined),inactive,–
C=CC(=O)Nc1cc(-n2c(=O)ccc3cnc4ccc(-c5ccc(NS(C)(=O)=O)cc5)cc4c32)ccc1C,inactive,–
CC[C@H](C)/C=C(C)/C=C/C1=CC2=CC(=O)[C@]3(C)OC(=O)[C@@H](C(C)=O)[C@@H]3C2=CO1,inactive,–
Cc1ccc(NC(=O)C(C)C)cc1C1CCN(Cc2ccc(Oc3ccc(F)c(F)c3)cc2)CC1,inactive,–
CC1CCCC[C@H]2C(=O)C=C[C@H](O)[C@@H]2CC(=O)O1 (some centres undefined),14.1 µM (active),–
C[C@H](Oc1cc(-c2cnn(C3CCNCC3)c2)cnc1N)c1c(Cl)ccc(F)c1Cl,inactive,–
CCn1c(-c2nonc2N)nc2c(C#CC(C)(C)O)ncc(OCC3CCCNC3)c21 (centres undefined),inactive,–
O=C(Nc1nc2cc(C(F)(F)F)cc(NC3CC3)n2n1)c1cccnc1,7.94 µM (active),–
C=C1C(=O)OC2C(OC(=O)C=C(C)C)C(C)=C3C(=O)C=C(C)C3C(O)C12 (centres undefined),inactive,–
C=C1CC(=O)C2OC2(C)CC2OC(=O)C(=C)C2C(O)C1OC(=O)/C(C)=C\C (centres undefined),inactive,–
Cn1cc(-c2cnn3c(N)c(Br)c([C@@H]4CCCNC4)nc23)cn1,inactive,–
C=C1C(=O)O[C@H]2CC(=C)[C@H]3CC[C@@](C)(O)[C@@H]3CC12 (some centres undefined),inactive,–
C[C@H](CN(C)C)Oc1nc(Nc2cc3cccc(Cl)c3cn2)cnc1C#N,inactive,–
C/C=C(/C)C(=O)O[C@H]1[C@H](OC(=O)/C(C)=C\C)[C@@]23C(CC1(C)C)[C@]1(CCC4[C@@]5(C)CC[C@H](O[C@@H]6O[C@H](C(=O)O)[C@@H](O)[C@H](O[C@@H]7O[C@H](CO)[C@H](O)[C@H](O)[C@H]7O[C@@H]7O[C@@H](C)[C@H](O)[C@@H](O)[C@H]7O[C@@H]7OC[C@@H](O)[C@H](O)[C@H]7O)[C@H]6O[C@@H]6O[C@H](CO)[C@H](O)[C@H](O)[C@H]6O)C(C)(C)C5CC[C@@]4(C)[C@]1(C)C[C@H]2O)O[C@H]3O (some centres undefined),–,-22.5% [at 6.55 µM]
C=CC(=O)Nc1cccc(Nc2nc(Nc3ccc(OCCOC)cc3)ncc2F)c1,4.47 µM (active),–
Fc1ccc(-c2nc(C3CCNCC3)sc2-c2ccnc(NC3CC3)n2)cc1,inactive,–
Cn1cc(-c2ccc(S(=O)(=O)n3ccc(/C=C/C(=O)Nc4ccccc4N)c3)cc2)cn1,4.47 µM (active),–
C=C1C(=O)O[C@@H]2[C@H]1CC[C@H](C)C(CCC(=O)O)C2(C)O (some centres undefined),inactive,–
C=C1C(=O)O[C@@H]2C3C(=C(C)[C@@H](O)[C@@H](OC(=O)/C(=C/C)COC(C)=O)[C@@H]12)C(=O)[C@H]1O[C@@]31C (some centres undefined),12.6 µM (active),–
